This note sets out measurements from PMC3218832.

Targets include RELARELA (p65 homodimer) (Homo sapiens, UniProt Q04206 1-307); p50p50 homodimer (Homo sapiens, UniProt P19838 7-356); RELB subunit;p50 subunit (Homo sapiens;Homo sapiens, UniProt Q01201;P19838 120-401;7-356).
Assay in all cases: protein binding microarray; high values mean tight binding
Holding throughout (conditions): dsDNA, one strand shown

For a further test, the target named is T1, p52p52 homodimer (Homo sapiens, UniProt Q00653 4-332).
T1 sequence: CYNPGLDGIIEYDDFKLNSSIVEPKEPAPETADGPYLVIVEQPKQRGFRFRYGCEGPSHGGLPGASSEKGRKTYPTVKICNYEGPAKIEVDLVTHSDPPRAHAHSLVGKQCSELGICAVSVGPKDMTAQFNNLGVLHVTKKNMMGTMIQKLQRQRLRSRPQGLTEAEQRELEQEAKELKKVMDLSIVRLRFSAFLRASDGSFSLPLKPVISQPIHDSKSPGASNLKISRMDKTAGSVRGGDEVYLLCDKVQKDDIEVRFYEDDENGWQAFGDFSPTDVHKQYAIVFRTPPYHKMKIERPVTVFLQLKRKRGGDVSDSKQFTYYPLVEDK

Test [1] deals with RELA (p65) subunit of heterodimer;p50 subunit (Homo sapiens;Homo sapiens, UniProt Q04206;P19838 1-307;7-356).
Test [2] concerns the target RELA (p65) subunit of heterodimer;p52 subunit (Homo sapiens;Homo sapiens, UniProt Q04206;Q00653 1-307;4-332).
Another test addresses T2, RELB subunit;p52 subunit (Homo sapiens;Homo sapiens, UniProt Q01201;Q00653 120-401;4-332).
T2 sequence 1: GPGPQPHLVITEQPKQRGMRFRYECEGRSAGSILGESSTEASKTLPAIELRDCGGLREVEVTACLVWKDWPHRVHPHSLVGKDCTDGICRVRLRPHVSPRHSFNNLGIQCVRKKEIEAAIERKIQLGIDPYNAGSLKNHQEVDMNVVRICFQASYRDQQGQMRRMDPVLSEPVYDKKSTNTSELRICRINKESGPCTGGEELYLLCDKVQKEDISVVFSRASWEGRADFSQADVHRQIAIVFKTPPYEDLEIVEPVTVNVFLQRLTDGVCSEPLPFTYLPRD
T2 sequence 2: T1 sequence

In test [3] the target is C-Rel subunit;p50 subunit (Homo sapiens;Homo sapiens, UniProt Q04864;P19838 1-285;7-356).
Test [4] addresses T3, C-Rel subunit;p52 subunit (Homo sapiens;Homo sapiens, UniProt Q04864;Q00653 1-285;4-332).
T3 sequence 1: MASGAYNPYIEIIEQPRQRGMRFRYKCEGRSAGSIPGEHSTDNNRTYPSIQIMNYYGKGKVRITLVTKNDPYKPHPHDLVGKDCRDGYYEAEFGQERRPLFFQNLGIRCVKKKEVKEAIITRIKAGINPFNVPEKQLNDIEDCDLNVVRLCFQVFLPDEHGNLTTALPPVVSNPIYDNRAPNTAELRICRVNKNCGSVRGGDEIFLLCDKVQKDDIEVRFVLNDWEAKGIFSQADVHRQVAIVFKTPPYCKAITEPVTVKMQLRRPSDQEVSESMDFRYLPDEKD
T3 sequence 2: T1 sequence

p50p50 homodimer, sequence (P19838 7-356): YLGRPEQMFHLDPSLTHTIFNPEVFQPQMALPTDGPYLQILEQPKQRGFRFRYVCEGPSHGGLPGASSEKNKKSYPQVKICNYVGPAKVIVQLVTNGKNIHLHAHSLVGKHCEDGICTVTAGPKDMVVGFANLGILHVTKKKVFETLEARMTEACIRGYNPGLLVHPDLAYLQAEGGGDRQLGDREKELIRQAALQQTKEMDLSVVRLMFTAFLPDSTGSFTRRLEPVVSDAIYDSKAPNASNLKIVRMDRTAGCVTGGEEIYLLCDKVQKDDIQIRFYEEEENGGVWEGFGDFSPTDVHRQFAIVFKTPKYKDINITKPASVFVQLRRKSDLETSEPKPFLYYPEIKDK
RELARELA (p65 homodimer), sequence (Q04206 1-307): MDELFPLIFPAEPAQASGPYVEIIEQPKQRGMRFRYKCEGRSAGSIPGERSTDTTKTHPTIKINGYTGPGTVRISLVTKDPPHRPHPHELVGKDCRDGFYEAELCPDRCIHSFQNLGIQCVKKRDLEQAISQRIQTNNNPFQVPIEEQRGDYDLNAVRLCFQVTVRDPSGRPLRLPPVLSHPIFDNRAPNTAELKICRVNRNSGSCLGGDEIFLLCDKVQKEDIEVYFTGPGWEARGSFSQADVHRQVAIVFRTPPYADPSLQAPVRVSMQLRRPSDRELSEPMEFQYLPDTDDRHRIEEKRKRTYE
RELA (p65) subunit of heterodimer;p50 subunit, sequence (Q04206 1-307, chain 1 of 2): as the sequence (Q04206 1-307) above
RELA (p65) subunit of heterodimer;p50 subunit, sequence (P19838 7-356, chain 2 of 2): as the sequence (P19838 7-356) above

Regarding CGGAGGTTCCC, the binding signal with RELARELA (p65 homodimer) was 1.2 z-score; in the test with p50p50 homodimer, -0.355 z-score; with p52p52 homodimer, -0.258 z-score; in test [1] it was 0.387 z-score; in test [2], -0.0508 z-score; with RELB subunit;p50 subunit, -0.291 z-score. For the same sequence, the binding signal with RELB subunit;p52 subunit is -0.115 z-score; in test [3], 0.126 z-score; in test [4] it was -0.0163 z-score.

GGAGGGATCCT: the binding signal is -0.405 z-score in the test with RELARELA (p65 homodimer); -1.1 z-score with p50p50 homodimer; -0.254 z-score with p52p52 homodimer; -0.619 z-score in test [1]; -0.58 z-score in [2]; -0.707 z-score in the test with RELB subunit;p50 subunit. Also, the binding signal with RELB subunit;p52 subunit is -0.517 z-score; in test [3], -1.01 z-score; in [4], -0.454 z-score.

On to GGGTGAATCCT, for which the binding signal in the test with RELARELA (p65 homodimer) is 0.03 z-score; with p50p50 homodimer it was 0.0518 z-score; with p52p52 homodimer it was 0.368 z-score; in test [1], -0.186 z-score; in test [2], 0.102 z-score; in the test with RELB subunit;p50 subunit, -0.241 z-score. Besides, the binding signal was -0.135 z-score with RELB subunit;p52 subunit, -0.176 z-score in [3] and -0.138 z-score in test [4].

Regarding GGAGATTCCCC, the binding signal in the test with RELARELA (p65 homodimer) was determined as 2.94 z-score; with p50p50 homodimer, 1.13 z-score; with p52p52 homodimer, 2.51 z-score; in test [1] it was 2.35 z-score; in [2] it was 2.22 z-score; in the test with RELB subunit;p50 subunit, 2.06 z-score. For the same sequence, the binding signal turned out to be 2.22 z-score with RELB subunit;p52 subunit, 1.88 z-score in test [3] and 2.2 z-score in test [4].

Regarding CAGGACTTCCT, the binding signal in the test with RELARELA (p65 homodimer) was -0.0226 z-score; with p50p50 homodimer it was -0.664 z-score; with p52p52 homodimer it was -0.608 z-score; in test [1], -0.403 z-score; in test [2] it was -0.542 z-score; with RELB subunit;p50 subunit, -0.897 z-score. Besides, the figures for the binding signal (with RELB subunit;p52 subunit; in [3]; in [4]) were -0.842 z-score, -0.448 z-score and -0.475 z-score, respectively.

Consider GAGTTAATCCC, for which the binding signal in the test with RELARELA (p65 homodimer) is 0.0777 z-score; in the test with p50p50 homodimer it was -0.527 z-score; in the test with p52p52 homodimer, -0.147 z-score; in test [1], -0.451 z-score; in test [2], -0.217 z-score; with RELB subunit;p50 subunit, -0.125 z-score. Besides, the figures for the binding signal (with RELB subunit;p52 subunit; in [3]; in [4]) were -0.157 z-score, -0.186 z-score and -0.227 z-score, respectively.

For AGATGTTCCCT, the binding signal in the test with RELARELA (p65 homodimer) is 0.238 z-score; with p50p50 homodimer, 0.414 z-score; with p52p52 homodimer, 0.229 z-score; in test [1], 0.235 z-score; in test [2], -0.0295 z-score; with RELB subunit;p50 subunit, 0.0779 z-score. The binding signal was -0.091 z-score in the test with RELB subunit;p52 subunit, 0.0801 z-score in [3] and -0.204 z-score in test [4].

As for GGGGTCATCCT, the binding signal with RELARELA (p65 homodimer) is -0.528 z-score; in the test with p50p50 homodimer it was -0.376 z-score; in the test with p52p52 homodimer, -0.115 z-score; in [1], -0.626 z-score; in test [2], -0.394 z-score; in the test with RELB subunit;p50 subunit, -0.425 z-score. Besides, the binding signal in the test with RELB subunit;p52 subunit was -0.362 z-score; in test [3], -0.494 z-score; in [4], -0.0992 z-score.

As to CAGGGATCCCC, the binding signal with RELARELA (p65 homodimer) worked out at 0.967 z-score; with p50p50 homodimer, 0.94 z-score; in the test with p52p52 homodimer it was 0.898 z-score; in test [1], 1.56 z-score; in [2], 1.23 z-score; in the test with RELB subunit;p50 subunit it was 1.11 z-score. The binding signal was determined as 1.1 z-score with RELB subunit;p52 subunit, 1.1 z-score in [3] and 1.31 z-score in test [4].

Regarding GAGTAATTCCT, the binding signal with RELARELA (p65 homodimer) was 0.42 z-score; with p50p50 homodimer, -1 z-score; with p52p52 homodimer, -0.525 z-score; in test [1] it was -0.42 z-score; in test [2], -0.441 z-score; with RELB subunit;p50 subunit, -0.739 z-score. Moreover, the binding signal is -0.87 z-score in the test with RELB subunit;p52 subunit, -0.18 z-score in [3] and -0.195 z-score in [4].

Regarding GGGATGCCCCT, the binding signal in the test with RELARELA (p65 homodimer) turned out to be 1.02 z-score; in the test with p50p50 homodimer it was 0.778 z-score; with p52p52 homodimer, 2.65 z-score; in test [1], 1.78 z-score; in [2], 2.07 z-score; in the test with RELB subunit;p50 subunit, 1.74 z-score. Moreover, the binding signal is 1.82 z-score in the test with RELB subunit;p52 subunit, 1.22 z-score in [3] and 2.2 z-score in test [4].

Take GGATTAGCCCC: the binding signal in the test with RELARELA (p65 homodimer) stood at 0.514 z-score; in the test with p50p50 homodimer, 0.405 z-score; with p52p52 homodimer, 0.296 z-score; in test [1], 0.431 z-score; in [2], 0.293 z-score; in the test with RELB subunit;p50 subunit, 0.211 z-score. In addition, the binding signal in the test with RELB subunit;p52 subunit was 0.414 z-score; in test [3] it was 0.535 z-score; in test [4] it was 0.373 z-score.

Turning to GAGTGTGCCCT, the binding signal in the test with RELARELA (p65 homodimer) was -0.0374 z-score; with p50p50 homodimer, -1.69 z-score; with p52p52 homodimer it was -0.704 z-score; in test [1], -0.552 z-score; in [2], -0.825 z-score; with RELB subunit;p50 subunit, -0.946 z-score. Also, the binding signal is -0.867 z-score with RELB subunit;p52 subunit, -0.869 z-score in test [3] and -0.582 z-score in test [4].

As for AGGGTTGCCCT, the binding signal is -0.236 z-score with RELARELA (p65 homodimer); -1.22 z-score in the test with p50p50 homodimer; -0.523 z-score with p52p52 homodimer; -0.681 z-score in test [1]; -0.727 z-score in test [2]; -0.807 z-score with RELB subunit;p50 subunit. In addition, the binding signal in the test with RELB subunit;p52 subunit is -0.774 z-score; in test [3], -0.341 z-score; in test [4], -0.29 z-score.

On to CAGGGCCTCCC, for which the binding signal was -0.644 z-score in the test with RELARELA (p65 homodimer); -0.933 z-score with p50p50 homodimer; -0.467 z-score in the test with p52p52 homodimer; -0.699 z-score in test [1]; -0.636 z-score in [2]; -0.64 z-score in the test with RELB subunit;p50 subunit. Further, the binding signal with RELB subunit;p52 subunit was -0.746 z-score; in test [3] it was -0.529 z-score; in test [4], -0.502 z-score.

Take GGGTGTGTCCC: the binding signal with RELARELA (p65 homodimer) was 0.547 z-score; in the test with p50p50 homodimer, 0.331 z-score; with p52p52 homodimer it was 1.38 z-score; in [1], 0.647 z-score; in [2] it was 1.02 z-score; in the test with RELB subunit;p50 subunit it was 0.42 z-score. For the same sequence, the binding signal with RELB subunit;p52 subunit stood at 0.593 z-score; in test [3], 0.648 z-score; in [4], 0.813 z-score.

Turning to GAAGGCGTCCC, the binding signal with RELARELA (p65 homodimer) was -0.376 z-score; in the test with p50p50 homodimer it was -0.0302 z-score; with p52p52 homodimer, -0.0163 z-score; in [1], -0.134 z-score; in test [2], -0.134 z-score; with RELB subunit;p50 subunit it was 0.147 z-score. The binding signal with RELB subunit;p52 subunit was 0.216 z-score; in test [3], -0.0533 z-score; in test [4] it was -0.265 z-score.

Regarding GGGTAGGCCCC, the binding signal with RELARELA (p65 homodimer) is -0.379 z-score; in the test with p50p50 homodimer, 0.314 z-score; with p52p52 homodimer, 1.45 z-score; in [1], 0.396 z-score; in test [2] it was 1.04 z-score; with RELB subunit;p50 subunit, 0.459 z-score. The binding signal turned out to be 0.305 z-score with RELB subunit;p52 subunit, 0.392 z-score in test [3] and 0.593 z-score in [4].

Consider AGATTCTTCCT, for which the binding signal with RELARELA (p65 homodimer) was -0.0679 z-score; in the test with p50p50 homodimer, -0.78 z-score; in the test with p52p52 homodimer, -0.546 z-score; in test [1], -0.559 z-score; in [2] it was -0.896 z-score; with RELB subunit;p50 subunit, -0.929 z-score. The binding signal with RELB subunit;p52 subunit is -0.93 z-score; in test [3], -0.642 z-score; in [4], -0.588 z-score.

As for AAGGGTGCCCT, the binding signal in the test with RELARELA (p65 homodimer) is -1.07 z-score; in the test with p50p50 homodimer it was -1.79 z-score; with p52p52 homodimer it was -0.569 z-score; in test [1], -1.02 z-score; in [2] it was -0.718 z-score; with RELB subunit;p50 subunit, -0.876 z-score. In addition, the values for the binding signal (with RELB subunit;p52 subunit; in test [3]; in test [4]) were -0.74 z-score, -1.1 z-score and -0.646 z-score, respectively.

Consider GGAGAGCTCCT, for which the binding signal was -0.469 z-score in the test with RELARELA (p65 homodimer); -1.71 z-score with p50p50 homodimer; -0.711 z-score with p52p52 homodimer; -1.01 z-score in [1]; -1.01 z-score in [2]; -1.17 z-score with RELB subunit;p50 subunit. The binding signal was -1.06 z-score with RELB subunit;p52 subunit, -1.65 z-score in [3] and -1.07 z-score in test [4].
